Source: PubChem (National Center for Advancing Translational Sciences (NCATS))
HTT cytoprotect – Huntington cell model cytoprotection by ATP luminescence; PC12 HTT-Q103 induced, cytoprotection, ATP luminescence, 40 h; Potency, µM (top dose mostly 56.4 µM), most hits filed as activators; 230,000 compounds, 0.14% hits; AID 1471; further: nearly all actives have a fitted effect of over 45% in size
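Quantitative HTS on tebufenozide-induced (100 nM) PC12 cells expressing HTTQ103 exon 1–GFP; compounds tested as a concentration series; survival measured via cellular ATP.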
KDM4E inh – blocks human JMJD2E demethylase activity; B2RXH2; JMJD2E catalytic domain, FDH-coupled NADH fluorescence (FDH is formaldehyde dehydrogenase); Potency, µM (series often up to 57.1 µM), most hits filed as inhibitors; 230,000 compounds, 1.6% hits; AID 2147; active means well fitted inhibition curve with a large enough effect, not every such curve was filed as active; inconclusive means small, poorly fitted or top-dose-only effect, or another doubt; inactive means no such curve, though single readings can be large or run the other way; further: nearly all actives have a fitted effect of over 50% in size
Target sequence (B2RXH2 1-337 limits assumed): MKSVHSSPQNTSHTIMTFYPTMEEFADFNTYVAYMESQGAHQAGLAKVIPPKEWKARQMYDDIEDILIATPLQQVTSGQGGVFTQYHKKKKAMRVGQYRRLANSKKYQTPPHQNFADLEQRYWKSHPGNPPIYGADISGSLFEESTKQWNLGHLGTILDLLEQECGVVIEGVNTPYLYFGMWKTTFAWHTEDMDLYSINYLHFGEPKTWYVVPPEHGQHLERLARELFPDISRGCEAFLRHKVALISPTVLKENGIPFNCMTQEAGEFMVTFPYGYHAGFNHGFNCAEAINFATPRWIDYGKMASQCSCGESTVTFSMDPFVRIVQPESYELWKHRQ
HTT aggregate – reduces HttQ103-GFP aggregates in PC12 cells | 220,000 compounds, 1.1% hits | Potency, µM (titrated, usually from 46.1 µM), hits mostly inhibitors | PC12 HttQ103-GFP aggregates, Acumen cytometry, 40 h; further: nearly all actives have a fitted effect of over 60% in size
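Read-out: GFP aggregate count by laser scanning cytometer (488 nm excitation, 500-530 nm emission, 1–25 µm objects >6 SD above background). Cells: PC12, inducible HTTex1-Q103-GFP, 100 nM tebufenozide; compounds titrated.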
CBFb RUNX1 block – CBF-beta/RUNX1 interaction disruption; Q01196+Q13951; AlphaScreen CBFb-His/RUNX1-biotin binding, biochemical; Potency, µM (titrated, usually from 59.8 µM), most hits filed as inhibitors; 230,000 tested, under 10 active
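His-tagged CBF-beta and biotinylated RUNX1 (30 nM each) were premixed 20 min at room temperature, exposed to compound for 15 min, then given nickel-chelate and streptavidin AlphaScreen beads (50 ng each). After 90 min, AlphaScreen signal was read.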
ALDH1A1 inh – inhibitors of human aldehyde dehydrogenase 1A1; P00352; AID 1030; Purified ALDH1A1, NADH fluorescence, propionaldehyde substrate; Potency, µM (series often up to 75.3 µM), actives largely listed as inhibitors; 220,000 compounds, 7.3% hits; active means well fitted inhibition curve with a large enough effect, not every such curve was filed as active; inconclusive means small, poorly fitted or top-dose-only effect, or another doubt; inactive means no such curve, though single readings can be large or run the other way
HPGD block – blocks human HPGD enzyme activity; purified HPGD, NADH fluorescence kinetic, PGE2 substrate; Potency, µM, actives largely listed as inhibitors; 150,000 compounds, 4.3% hits; active means well fitted inhibition curve with a large enough effect, not every such curve was filed as active; inconclusive means small, poorly fitted or top-dose-only effect, or another doubt; inactive means no such curve, though single readings can be large or run the other way
Target sequence (P15428 whole entry, looked up): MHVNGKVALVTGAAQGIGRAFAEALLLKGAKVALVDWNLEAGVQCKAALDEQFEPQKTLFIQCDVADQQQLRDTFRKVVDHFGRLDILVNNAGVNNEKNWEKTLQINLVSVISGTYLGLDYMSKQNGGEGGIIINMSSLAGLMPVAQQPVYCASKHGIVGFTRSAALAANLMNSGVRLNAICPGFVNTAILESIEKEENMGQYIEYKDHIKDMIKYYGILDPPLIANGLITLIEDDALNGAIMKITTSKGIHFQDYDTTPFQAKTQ
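20 nM HPGD preincubated 15 min at room temperature with compound in 50 mM Tris-HCl pH 8, 0.01% Tween 20. Started with 1 mM NAD+ and 30 uM prostaglandin E2; NADH fluorescence (360/450 nm) read 5 times over 30-s intervals, last minus first.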
Of the large screens only hits and unclear results are named; the others gave an inactive call. Only some compounds are listed: those with a hit (about 9.8% of all), similar ones and a draw of the others. Unless noted, the call rests on the fitted dose curve; in most records, active means well fitted curve in the direction sought with a large enough effect; inconclusive means small, poorly fitted or top-dose-only effect, or another doubt; inactive means no such curve, though single readings can be large; an effect the other way counts as inactive or inconclusive.

COC(=O)C(Sc1nc(C)cc(C)c1C#N)c1ccccc1 (stereo not drawn)	none
O=C(Oc1ccc2c(=O)c(Oc3ccc4ccccc4c3)coc2c1)c1cncc(Br)c1	KDM4E inh 11µM
Cc1onc(-c2c(Cl)cccc2Cl)c1/C(N)=N/OC(=O)C1CC1	none (no result: HPGD block)
CS(=O)(=O)N1N=C(c2ccco2)CC1c1ccc(Cl)cc1 (stereo not drawn)	ALDH1A1 inh 8.9µM
COC(=O)CC1=C(C(=O)OC)C(c2cccs2)C(C#N)=C(N)O1 (stereo not drawn)	KDM4E inh 22.4µM, ALDH1A1 inh inconclusive
Cc1cc2cc(CNC(=O)CC(C)C)ccc2n1C	HPGD block 2.2µM
Cc1cc(C)cc(OCC(=O)N(Cc2ccc(N(C)C)cc2)C2CCS(=O)(=O)C2)c1 (stereo not drawn)	CBFb RUNX1 block inconclusive (no result: ALDH1A1 inh, HPGD block)
OCCN1CCN(c2cc(C(F)(F)F)nc3ccccc23)CC1	none (no result: ALDH1A1 inh, HPGD block)
CCOC(=O)c1ccc(NC(=S)NCCc2ccccc2)cc1	ALDH1A1 inh inconclusive (no result: HPGD block)
COC(=O)c1cc(=O)n2c(-c3ccc(OC)cc3)csc2n1	ALDH1A1 inh 5µM
CC(C)(C)c1ccc(OCC(O)CN(CCO)CC(O)Cn2ccc3ccccc32)cc1 (stereo not drawn)	none
Cc1cc2c(c(=O)o1)C(CCC1CCCCC1)C(C#N)=C(N)O2 (stereo not drawn)	none (no result: ALDH1A1 inh, HPGD block)
O=C(CCN1CCCCC1)c1ccccc1	ALDH1A1 inh 1.1µM
COc1ccc(C(=O)NC(=S)NCc2ccccc2)cc1	ALDH1A1 inh 22µM
CCN(C)C(=O)Oc1cccc([C@H](C)N(C)C)c1	none (no result: KDM4E inh, CBFb RUNX1 block, ALDH1A1 inh, HPGD block)
Cc1ccc(Cl)cc1-c1ccc(C=Nc2ccc(N3CCOCC3)cc2)o1	ALDH1A1 inh 10µM, HPGD block inconclusive
O=C(Oc1c(CN2CCOCC2)cc(Cl)c2cccnc12)c1ccccc1F	KDM4E inh 32µM, HTT aggregate inconclusive, CBFb RUNX1 block inconclusive (no result: HPGD block)
CCn1c(SCC(=O)N/N=C/C=C\c2ccco2)nc2ccccc21	KDM4E inh inconclusive, HTT aggregate inconclusive, CBFb RUNX1 block inconclusive, ALDH1A1 inh 10µM, HPGD block inconclusive
Clc1ccc(C[n+]2cc(-c3ccccc3)n3c2CCCCC3)c(Cl)c1	HTT aggregate 11µM (no result: HPGD block)
O=C(Nc1ccc(-c2cn3ccccc3n2)cc1)c1ccc(Cl)cc1	KDM4E inh inconclusive, HTT aggregate 2.8µM, ALDH1A1 inh inconclusive, HPGD block inconclusive
CNc1ccnc(-c2ccccc2C(F)(F)F)n1	none (no result: HTT aggregate, CBFb RUNX1 block)
CC(C)Oc1ccc(NC(=O)c2ccncc2)cc1	ALDH1A1 inh inconclusive
CN(C)S(=O)(=O)c1ccc(S(=O)(=O)N(CC(=O)Nc2ccccc2)CC2CCCO2)cc1 (stereo not drawn)	ALDH1A1 inh inconclusive
COc1ccc(CN2CCNC(=O)C2CC(=O)NC2Cc3ccccc3C2)c(OC)c1 (stereo not drawn)	ALDH1A1 inh inconclusive (no result: HPGD block)
CCc1nnc(NC(=O)c2cccc(C(=O)Nc3nnc(CC)s3)n2)s1	HTT aggregate 0.89µM, ALDH1A1 inh inconclusive
COc1ccc(C(=O)OCC(=O)Nc2cc(S(=O)(=O)N3CCOCC3)ccc2N2CCCC2)cc1	none (no result: HPGD block)
COc1ccccc1-n1nnnc1SCc1ccccc1	ALDH1A1 inh inconclusive
FC(F)(F)c1cc(Cl)c2nnc(C(F)(F)Cl)n2c1	none (no result: HPGD block)
COc1ccccc1-n1c(N)c(C(N)=O)sc1=S	ALDH1A1 inh 28µM, HPGD block 28µM
C(=N\N1CCN(Cc2cccc3ccccc23)CC1)/c1cccnc1	HTT aggregate inconclusive
O=C(Cc1ccccc1)Nc1ccccc1CO	ALDH1A1 inh inconclusive, HPGD block 14µM
O=C(CCCCCN1C(=O)c2ccccc2C1=O)Nc1nccs1	HPGD block 7.1µM
CC(C)(C)CC(C)(C)NCC(=O)Nc1c2c(nc3ccccc13)CCC2	ALDH1A1 inh 9.5µM (no result: HPGD block)
Cc1c(NS(=O)(=O)c2ccc(N3CCCCC3)c([N+](=O)[O-])c2)c(=O)n(-c2ccccc2)n1C	HTT cytoprotect inconclusive
CC(=O)c1c(C)[nH]c(C(=O)CSc2nnc(-c3cccs3)n2Cc2ccccc2)c1C	HTT cytoprotect inconclusive, ALDH1A1 inh 13µM, HPGD block inconclusive
CCOC(=O)C1CCCN(/C=C2\SC(=S)N(CC)C2=O)C1 (stereo not drawn)	none (no result: ALDH1A1 inh, HPGD block)
CCN(CC)S(=O)(=O)c1ccc(S(=O)(=O)N(CC(=O)Nc2ccccc2)Cc2ccco2)cc1	ALDH1A1 inh 8.9µM
Cc1ccc2[nH]c(=S)cc(C)c2c1	KDM4E inh 7.1µM, ALDH1A1 inh 3.2µM, HPGD block 7.1µM
CC(=O)N1c2ccc([N+](=O)[O-])cc2NC(=O)CC1C (stereo not drawn)	none
COCCNC(=S)Nc1ccc2[nH]c(=O)[nH]c2c1	CBFb RUNX1 block inconclusive, ALDH1A1 inh 25.1µM (no result: HPGD block)
CCN1CCCC1CN(Cc1cc2ccc(C)cc2[nH]c1=O)C(=S)Nc1ccccc1OC (stereo not drawn)	none
CN(NC(=O)c1cccc(Cl)c1)c1nc(-c2ccccc2)nnc1C(F)(F)F	HTT aggregate 1µM (no result: HTT cytoprotect)
Cc1cc(Cl)c(S(=O)(=O)N/N=C/c2ccc3c(c2)OCO3)c(Cl)c1	ALDH1A1 inh 11.2µM
O=S(=O)(NCC(c1cccnc1)N1CCOCC1)c1ccc(Cl)cc1 (stereo not drawn)	KDM4E inh inconclusive, ALDH1A1 inh 28µM (no result: HPGD block)
CC(=O)Nc1ccc(Br)c(Cl)c1	none (no result: HPGD block)
CCc1nnc(NC(=O)CSc2nnnn2C)s1	HPGD block inconclusive
Cc1nccn1S(=O)(=O)c1cc([N+](=O)[O-])ccc1Cl	ALDH1A1 inh inconclusive
Cc1cc(NC(=O)CSc2nnnn2-c2ccccc2)no1	ALDH1A1 inh 16µM (no result: HPGD block)
Cc1nc(CCN2C(=O)c3ccccc3C2=O)cs1	none
CCOC(=O)c1c(NC(=O)CNCCOC)sc2c1CCCC2	ALDH1A1 inh 25µM
Cc1ccc(C(CC(=O)NCc2ccco2)c2ccc(OC(C)C)cc2)cc1 (stereo not drawn)	none (no result: HTT cytoprotect, HTT aggregate, ALDH1A1 inh, HPGD block)
O=C(COC(=O)/C=C/c1cccs1)Nc1nc(-c2cccc(Br)c2)cs1	none (no result: ALDH1A1 inh, HPGD block)
CCOC(=O)CN1C(=O)S/C(=C/c2ccc(N3CCCCC3)o2)C1=O	ALDH1A1 inh 25µM
O=C(O)CN1C(=O)/C(=C/c2ccc(N3CCCCC3)o2)SC1=S	KDM4E inh 32µM (no result: ALDH1A1 inh, HPGD block)
Cc1[nH]c2ccccc2c1/C=N/Nc1ccccn1	KDM4E inh 25µM, CBFb RUNX1 block inconclusive, ALDH1A1 inh inconclusive (no result: HPGD block)
CCOc1ccccc1Nc1ccc(C(=O)O)cc1NC(C)=O	ALDH1A1 inh inconclusive, HPGD block 22.4µM
COc1cc(NC(=S)N2CCN(C(=O)c3ccco3)CC2)c(OC)cc1Cl	ALDH1A1 inh 25µM, HPGD block 32µM
Cn1c(=O)n(C)c2cc([N+](=O)[O-])c(N3CCN(S(=O)(=O)c4ccc(C(C)(C)C)cc4)CC3)cc21	HTT aggregate 12.6µM
